# Compound activity from PubChem BioAssay.
# PD-1 reverse act = activators reversing PD-1 mediated T-cell inhibition; primary human CD4 T cells, PD-L1 beads, CellTiter-Glo 96 h; 29,000 tested, under 10 active; activation, % (test concentration not listed); call rule not given here;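 note: 0% = median vehicle wells and 100% = positive control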
# STK33 kin inh = human STK33 kinase inhibition. Q9BYT3. ADP-Glo luminescence, MBP substrate. inhibition, % at 12.5 µM. hit rate 0.44% among 27,000. AID 2322; in the data active = inhibition above about 20%
# Target sequence (Q9BYT3 whole entry, looked up): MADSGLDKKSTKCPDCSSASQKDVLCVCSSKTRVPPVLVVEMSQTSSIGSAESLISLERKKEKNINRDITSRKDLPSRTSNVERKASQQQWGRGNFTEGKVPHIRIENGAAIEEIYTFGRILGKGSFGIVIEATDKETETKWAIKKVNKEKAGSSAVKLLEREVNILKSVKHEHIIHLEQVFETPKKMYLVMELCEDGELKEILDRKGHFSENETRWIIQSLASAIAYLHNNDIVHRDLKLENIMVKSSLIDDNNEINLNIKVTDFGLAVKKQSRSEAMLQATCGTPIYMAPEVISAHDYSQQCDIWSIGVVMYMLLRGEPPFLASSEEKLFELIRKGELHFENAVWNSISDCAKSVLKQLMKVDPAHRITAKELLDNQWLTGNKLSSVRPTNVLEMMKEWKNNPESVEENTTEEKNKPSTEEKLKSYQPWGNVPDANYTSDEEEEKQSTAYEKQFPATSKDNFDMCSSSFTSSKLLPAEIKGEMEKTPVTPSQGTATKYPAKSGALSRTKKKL
# NOMO-1 viab = STK33 inhibitor candidate reducing NOMO-1 cell viability; inhibition, % (concentration not given with the values); hit rate 7.5% among 37,000; NOMO-1 AML viability, CellTiter-Glo luminescence, 72 h; in the data active = inhibition above about 80%
# * marks the source's active call; other numbers are inactive results; ? = inconclusive; . = no result given. The full list was thinned out, with hits kept by preference.
SMILES,PD-1 reverse act,STK33 kin inh,NOMO-1 viab
COc1ccc(NC(=O)Nc2ccc3c(c2)C(=O)N([C@H](C)CO)C[C@H](C)[C@H](CN(C)Cc2ccncc2)O3)cc1,0,1,94*
CC1CCC/C=C/C(=O)c2c(O)cc(O)cc2CC(=O)O1 (centres undefined),-14,-2,108*
O=C(NCCC(c1ccc(F)cc1)c1ccco1)c1cccs1 (centres undefined),.,-2,-4
CC1(C)CC[C@]2(C(=O)O[C@@H]3O[C@H](CO)[C@@H](O)[C@H](O)[C@H]3O)CC[C@]3(C)C(=CCC4[C@@]5(C)C[C@@H](O)[C@H](O)[C@@](C)(CO)C5[C@H](O)C[C@]43C)C2[C@@H]1O (some centres undefined),2,4,0
C[C@@H]1CN([C@H](C)CO)C(=O)Cc2cc(NC(=O)Nc3ccc(C(F)(F)F)cc3)ccc2O[C@H]1CN(C)Cc1ccc2c(c1)OCO2,.,0,-13
COc1ccc(OC)c(CCCCc2cc(OC)ccc2OC)c1,0,.,15
CCc1ccc(O)c(NC(=S)NC(=O)COc2ccc(C)cc2C)c1,.,-3,120*
C[C@@H]1CN([C@H](C)CO)C(=O)c2cccc(NC(=O)C3CCCCC3)c2O[C@H]1CN(C)Cc1ccc(C(F)(F)F)cc1,-6,.,104*
Cc1cc2ccccc2n2c(SCC(=O)NCc3ccco3)nnc12,0,-1,111*
COC(=O)c1c(NC(=O)CN(c2cc(C)ccc2C)S(C)(=O)=O)sc2c1CCCC2,2,-5,15
CNc1[nH]c(=S)nc2sc3c(c12)CCCC3,0,.,8
COc1ccc(C(=O)NCC(=O)Nc2ccc(C)c(Cl)c2)cc1OC,0,3,13
C=CCSc1nnc2c(n1)OC(c1ccc(-c3ccc(F)cc3)o1)N(C(C)=O)c1ccccc1-2 (centres undefined),0,.,35
CC(C)CCNC(=O)c1cccc2c1-c1ccccc1C2=O,0,.,20
C[C@@H]1CN([C@H](C)CO)C(=O)Cc2cc(NC(=O)CCC(F)(F)F)ccc2O[C@H]1CN(C)Cc1ccccc1,1,-4,-5
C[C@H](CO)N1C[C@H](C)[C@@H](CN(C)C(=O)Nc2ccc(C(F)(F)F)cc2)Oc2ccc(NC(=O)Nc3ccccc3)cc2C1=O,.,.,2
O=S(=O)(N[C@@H]1CCCN(Cc2cccc(OCCO)c2)C1)c1cc(C(F)(F)F)ccc1Cl,.,-1,.
C[C@H]1CN([C@@H](C)CO)C(=O)c2cc(NC(=O)Cc3cn(C)c4ccccc34)ccc2O[C@@H]1CN(C)Cc1ccc(Oc2ccccc2)cc1,.,.,94*
Cc1cc(C(=O)Nc2cccc3c2O[C@H](CN(C)Cc2ccc(C(=O)Nc4ccccc4N)cc2)[C@@H](C)CN([C@@H](C)CO)C3=O)n(C)n1,1,.,?
CC1(C)C=CC(=O)[C@@]2(C)C1CC(=O)[C@]1(C)C2CC[C@@]2(C)[C@H](c3ccoc3)OC(=O)C3OC321 (some centres undefined),.,1,31
CCOC(=O)C1=C(S)N(C#N)C(=O)C(C#N)C12CCNCC2 (centres undefined),1,.,11
CCc1cccc(CC)c1NC(=S)Nc1ccc(C)cc1,-6,.,33
C[C@@H]1CN([C@H](C)CO)C(=O)c2cccc(N(C)C)c2O[C@@H]1CN(C)Cc1ccc(-c2ccccc2)cc1,0,.,25
C[C@@H]1CN([C@H](C)CO)C(=O)Cc2cc(NC(=O)CCCCCC(=O)Nc3ccccc3N)ccc2O[C@@H]1CN(C)C(=O)Nc1ccc(C(F)(F)F)cc1,0,.,4
C[C@@H]1CN([C@H](C)CO)C(=O)c2cccc(NC(=O)Nc3ccc(F)cc3)c2O[C@@H]1CN(C)Cc1ccc(-c2ccccc2)cc1,-2,.,82*
SMILES,PD-1 reverse act,STK33 kin inh,NOMO-1 viab
COC(=O)COc1ccc(C2NC(=S)NC(C)=C2C(=O)OC)cc1 (centres undefined),.,0,89*
C[C@@H]1CN([C@@H](C)CO)C(=O)c2cc(NS(=O)(=O)c3ccc(F)cc3)ccc2O[C@@H]1CN(C)Cc1ccc(-c2ccccc2)cc1,-3,-1,111*
COc1ccccc1NC(=O)CNC(=O)c1ccccc1F,.,-1,-20
COc1ccc(CN(C)C[C@@H]2OCCCC[C@@H](C)Oc3ccc(NS(=O)(=O)c4ccc(Cl)cc4)cc3C(=O)N([C@H](C)CO)C[C@@H]2C)cc1,-2,0,30
CC(C)S(=O)(=O)/C(C#N)=C/Nc1ncccn1,1,.,1
CC1(C)C(=S)NC(c2ccccc2)N1O (centres undefined),0,.,17
C[C@@H]1CN([C@H](C)CO)C(=O)c2cccc(NC(=O)c3ccncc3)c2O[C@H]1CN(C)Cc1ccc(Oc2ccccc2)cc1,-4,.,91*
CCCNC(=O)[C@H]1O[C@@H]1C(=O)N[C@H](C(=O)N1CCC[C@H]1C(=O)OC)C(C)CC (some centres undefined),-49,0,141*
C[C@@H]1CN([C@@H](C)CO)C(=O)Cc2cc(NS(=O)(=O)c3ccccc3)ccc2O[C@@H]1CN(C)Cc1ccc(Oc2ccccc2)cc1,.,2,63
COc1ccc(CN(C)C[C@H]2Oc3ccc(NS(=O)(=O)c4ccc(OC)cc4)cc3CC(=O)N([C@H](C)CO)C[C@H]2C)cc1,.,-3,16
C[C@H](CO)N1C[C@H](C)[C@H](CN(C)C(=O)Nc2ccc(C(F)(F)F)cc2)Oc2ccc(NC(=O)Nc3ccc(F)cc3)cc2C1=O,-5,1,104*
S=C(c1ccccc1)N1CCN(Cc2ccccc2)CC1,1,.,13
C[C@H](CO)N1C[C@H](C)[C@H](CN(C)C(=O)Nc2cccc3ccccc23)Oc2ccc(NC(=O)Cc3cn(C)c4ccccc34)cc2C1=O,-2,.,88*
Cc1ccc2c(C)c(C(=O)Nc3sc4c(c3C(=O)NCC3CCCO3)CCC4)oc2c1 (centres undefined),.,-2,35
C[C@@H]1CN([C@@H](C)CO)C(=O)c2cccc(NC(=O)Nc3ccc(C(F)(F)F)cc3)c2O[C@H]1CN(C)CC1CC1,-6,.,83*
COCCNC(=O)c1c(NC(=O)c2nc(SC)ncc2Cl)sc2c1CCCC2,-5,-2,138*
CCN(CCS(=O)(=O)c1ccccc1)S(=O)(=O)c1ccc(C)cc1,-1,0,-16
COc1cccc(N(CC(=O)Nc2ccc(F)cc2F)S(C)(=O)=O)c1,1,1,-15
Cc1ccc(OCC(=O)Nc2ccc(Cl)cc2C(=O)O)cc1C,2,-3,16
CC1=C2CCC(C(=O)O)=CC2C(C(C)C)CC1 (centres undefined),0,-3,-1
Cc1cc(C)c(NC(=O)CSc2nc(-c3ccccc3)c(-c3ccccc3)[nH]2)c(C)c1,-6,0,101*
CCc1ccc(C(Nc2ccccn2)c2cc(Cl)c3cccnc3c2O)cc1 (centres undefined),-13,5,123*
CC(C)CC(NS(=O)(=O)c1cccc2nsnc12)C(=O)O (centres undefined),.,0,5
COc1ccc(CN(C)C[C@H]2OCCCC[C@@H](C)Oc3ccc(NC(=O)Nc4ccc(F)cc4)cc3C(=O)N([C@H](C)CO)C[C@@H]2C)cc1,-2,0,43
C[C@@H]1CN([C@H](C)CO)C(=O)Cc2cc(NC(=O)Nc3ccc(F)cc3)ccc2O[C@@H]1CN(C)S(=O)(=O)c1ccc(Cl)cc1,-2,-5,6
Cc1ccc(S(=O)(=O)Nc2ccc3c(c2)CC(=O)N([C@H](C)CO)C[C@@H](C)[C@@H](CN(C)Cc2ccc(Cl)c(Cl)c2)O3)cc1,-5,3,116*
